Where two headings read alike, the source gives them in different places.
Legend:
TAOK3 = details: concentration: 1 μM, replicates: in singlicate; n = 1
TBK1 = details: concentration: 1 μM, replicates: in singlicate; n = 1
TEC = details: concentration: 1 μM, replicates: in singlicate; n = 1
TESK1 = details: concentration: 1 μM, replicates: in singlicate; n = 1
TGFBR1 = details: n = 1
TGFBR2 = details: concentration: 1 μM, replicates: in singlicate; n = 1
TIE1 = details: concentration: 1 μM, replicates: in singlicate; n = 1
TIE2 = test system: T1, TIE2; details: concentration: 1 μM, replicates: in singlicate; n = 1
T1 construct: gene TEK

TLK1 = details: concentration: 1 μM, replicates: in singlicate; n = 1
TLK2 = details: concentration: 1 μM, replicates: in singlicate; n = 1
TNIK = details: concentration: 1 μM, replicates: in singlicate; n = 1
TNK1 = details: concentration: 1 μM, replicates: in singlicate; n = 1
TNK2 = details: concentration: 1 μM, replicates: in singlicate; n = 1
TNNI3K = details: concentration: 1 μM, replicates: in singlicate; n = 1
TRKA = test system: T2, TRKA; details: concentration: 1 μM, replicates: in singlicate; n = 1
T2 construct: gene NTRK1

TRKB = details: concentration: 1 μM, replicates: in singlicate; n = 1
TRKC = test system: T3, TRKC; details: concentration: 1 μM, replicates: in singlicate; n = 1
T3 construct: gene NTRK3

TRPM6 = details: concentration: 1 μM, replicates: in singlicate; n = 1
TSSK1B = details: concentration: 1 μM, replicates: in singlicate; n = 1
TSSK3 = details: concentration: 1 μM, replicates: in singlicate; n = 1
[1] = concentration: 1 μM, replicates: in singlicate
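Note: KINOMEscan kinase panel screen.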

Fc1cc(Cl)ccc1Nc1ccnc2cc(-c3ccc(CN4CCCCC4)o3)ccc12 [GW560116]
%Inh (TAOK3): 0%
%Inh (TBK1): 14%
%Inh (TEC): 5%
%Inh (TESK1): 19%
%Inh (TGFBR1; [1]): 0%
%Inh (TGFBR2): 0%
%Inh (TIE1): 0%
%Inh (TIE2): 0%
%Inh (TLK1): 0%
%Inh (TLK2): 0%
%Inh (TNIK): 10%
%Inh (TNK1): 0%
%Inh (TNK2): 2%
%Inh (TNNI3K): 0%
%Inh (TRKA): 4%
%Inh (TRKB): 19%
%Inh (TRKC): 12%
%Inh (TRPM6): 0%
%Inh (TSSK1B): 0%
%Inh (TSSK3): 8%

Clc1cc(Cl)cc(Nc2ccnc(Nc3cc(Cl)cc(Cl)c3)n2)c1 [GSK175726]
%Inh (TAOK3): 0%
%Inh (TBK1): 28%
%Inh (TEC): 0%
%Inh (TESK1): 20%
%Inh (TGFBR1; [1]): 0%
%Inh (TGFBR2): 7%
%Inh (TIE1): 0%
%Inh (TIE2): 0%
%Inh (TLK1): 25%
%Inh (TLK2): 3%
%Inh (TNIK): 0%
%Inh (TNK1): 0%
%Inh (TNK2): 12%
%Inh (TNNI3K): 6%
%Inh (TRKA): 19%
%Inh (TRKB): 0%
%Inh (TRKC): 0%
%Inh (TRPM6): 0%
%Inh (TSSK1B): 0%
%Inh (TSSK3): 10%

Cc1cc(NCC(c2ccccc2)c2ccccc2)nc(NCc2ccc(C(F)(F)F)cc2)n1 [GW497681]
%Inh (TAOK3): 0%
%Inh (TBK1): 22%
%Inh (TEC): 0%
%Inh (TESK1): 13%
%Inh (TGFBR1; [1]): 22%
%Inh (TGFBR2): 0%
%Inh (TIE1): 0%
%Inh (TIE2): 0%
%Inh (TLK1): 9%
%Inh (TLK2): 0%
%Inh (TNIK): 0%
%Inh (TNK1): 0%
%Inh (TNK2): 0%
%Inh (TNNI3K): 0%
%Inh (TRKA): 0%
%Inh (TRKB): 14%
%Inh (TRKC): 7%
%Inh (TRPM6): 0%
%Inh (TSSK1B): 0%
%Inh (TSSK3): 4%

CCCc1ccc(S(=O)(=O)NC2CCN(c3ccnc(Nc4ccc(F)cc4)n3)C2)cc1 (centres unmarked) [GSK1379715]
%Inh (TAOK3): 0%
%Inh (TBK1): 0%
%Inh (TEC): 0%
%Inh (TESK1): 74%
%Inh (TGFBR1; [1]): 0%
%Inh (TGFBR2): 0%
%Inh (TIE1): 0%
%Inh (TIE2): 0%
%Inh (TLK1): 0%
%Inh (TLK2): 0%
%Inh (TNIK): 0%
%Inh (TNK1): 0%
%Inh (TNK2): 26%
%Inh (TNNI3K): 13%
%Inh (TRKA): 0%
%Inh (TRKB): 0%
%Inh (TRKC): 28%
%Inh (TRPM6): 0%
%Inh (TSSK1B): 100%
%Inh (TSSK3): 15%

Cc1ccc(C(=O)Nc2ccc(Nc3ccnc4cc(-c5ccccn5)ccc34)cc2O)cc1.Cl [GW440146]
%Inh (TAOK3): 0%
%Inh (TBK1): 0%
%Inh (TEC): 13%
%Inh (TESK1): 13%
%Inh (TGFBR1; [1]): 3%
%Inh (TGFBR2): 26%
%Inh (TIE1): 19%
%Inh (TIE2): 0%
%Inh (TLK1): 0%
%Inh (TLK2): 0%
%Inh (TNIK): 0%
%Inh (TNK1): 45%
%Inh (TNK2): 95.3%
%Inh (TNNI3K): 0%
%Inh (TRKA): 7%
%Inh (TRKB): 0%
%Inh (TRKC): 34%
%Inh (TRPM6): 57%
%Inh (TSSK1B): 34%
%Inh (TSSK3): 13%

COc1cccc(-c2cc(-c3c[nH]nc3-c3ccccn3)ccn2)c1 [GW680338]
%Inh (TAOK3): 0%
%Inh (TBK1): 0%
%Inh (TEC): 0%
%Inh (TESK1): 15%
%Inh (TGFBR1; 1 µM): 54%
%Inh (TGFBR2): 32%
%Inh (TIE1): 0%
%Inh (TIE2): 0%
%Inh (TLK1): 0%
%Inh (TLK2): 0%
%Inh (TNIK): 71%
%Inh (TNK1): 0%
%Inh (TNK2): 0%
%Inh (TNNI3K): 9%
%Inh (TRKA): 38%
%Inh (TRKB): 0%
%Inh (TRKC): 11%
%Inh (TRPM6): 0%
%Inh (TSSK1B): 0%
%Inh (TSSK3): 11%

COc1cc2nccc(Nc3ccc(NC(=O)c4ccc(C)cc4)c(O)c3)c2cc1OC.Cl [GW440132]
%Inh (TAOK3): 0%
%Inh (TBK1): 0%
%Inh (TEC): 3%
%Inh (TESK1): 25%
%Inh (TGFBR1; [1]): 0%
%Inh (TGFBR2): 0%
%Inh (TIE1): 6%
%Inh (TIE2): 0%
%Inh (TLK1): 0%
%Inh (TLK2): 0%
%Inh (TNIK): 0%
%Inh (TNK1): 26%
%Inh (TNK2): 48%
%Inh (TNNI3K): 4%
%Inh (TRKA): 36%
%Inh (TRKB): 0%
%Inh (TRKC): 0%
%Inh (TRPM6): 5%
%Inh (TSSK1B): 3%
%Inh (TSSK3): 18%

Cc1cc(N2Cc3ccccc3C2)nc(Nc2ccc(S(=O)(=O)N3CCOCC3)cc2)n1.Cl [GSK1669917]
%Inh (TAOK3): 0%
%Inh (TBK1): 30%
%Inh (TEC): 0%
%Inh (TESK1): 12%
%Inh (TGFBR1; [1]): 0%
%Inh (TGFBR2): 0%
%Inh (TIE1): 0%
%Inh (TIE2): 0%
%Inh (TLK1): 2%
%Inh (TLK2): 0%
%Inh (TNIK): 0%
%Inh (TNK1): 0%
%Inh (TNK2): 7%
%Inh (TNNI3K): 0%
%Inh (TRKA): 0%
%Inh (TRKB): 0%
%Inh (TRKC): 0%
%Inh (TRPM6): 9%
%Inh (TSSK1B): 0%
%Inh (TSSK3): 8%

Cc1ccccc1-n1cnc2c(N)ncnc21 [SKF-97510]
%Inh (TAOK3): 0%
%Inh (TBK1): 7%
%Inh (TEC): 9%
%Inh (TESK1): 3%
%Inh (TGFBR1; [1]): 0%
%Inh (TGFBR2): 0%
%Inh (TIE1): 0%
%Inh (TIE2): 0%
%Inh (TLK1): 81%
%Inh (TLK2): 7%
%Inh (TNIK): 0%
%Inh (TNK1): 0%
%Inh (TNK2): 7%
%Inh (TNNI3K): 0%
%Inh (TRKA): 0%
%Inh (TRKB): 0%
%Inh (TRKC): 0%
%Inh (TRPM6): 66%
%Inh (TSSK1B): 0%
%Inh (TSSK3): 0%

CC(C)(C)c1ccc(C(=O)Nc2cn3cc(-c4cccnc4)ccc3n2)cc1
%Inh (TAOK3): 0%
%Inh (TBK1): 40%
%Inh (TEC): 10%
%Inh (TESK1): 4%
%Inh (TGFBR1; [1]): 1%
%Inh (TGFBR2): 7%
%Inh (TIE1): 4%
%Inh (TIE2): 27%
%Inh (TLK1): 46%
%Inh (TLK2): 5%
%Inh (TNIK): 25%
%Inh (TNK1): 0%
%Inh (TNK2): 17%
%Inh (TNNI3K): 0%
%Inh (TRKA): 10%
%Inh (TRKB): 11%
%Inh (TRKC): 1%
%Inh (TRPM6): 0%
%Inh (TSSK1B): 0%
%Inh (TSSK3): 0%
